Pf growth 48h: P. falciparum growth inhibition at 48 hours (one generation); P. falciparum luciferase growth in erythrocytes, 48 h; Potency, µM (titrated, usually from 28.7 µM), for inactives: top-dose activity change, negative = inhibition, hits mostly inhibitors; actives 5.9% (n = 310,000); further: on the % scale 0 is the no-effect control and ±100 the full control effect
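Luciferase-expressing parasites in RBCs, 2% Hct / 0.1% parasitemia final; RPMI 1640 + 0.5% Albumax; 37 C, 5% CO2, one generation; luminescence read-out, lower signal = inhibition.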
SARS PLpro yeast: inhibitors of SARS-CoV papain-like protease in yeast; Potency, µM (highest dose often 32.9 µM), for the others: top-dose activity, positive = growth rescue, hits mostly activators; S. cerevisiae expressing SARS-CoV PLpro, growth rescue; actives 0.19% (n = 330,000); calls by dose curve; further: 0% is about no effect; nearly all actives have a fitted effect of over 55% in size
Pf growth 96h: P. falciparum growth inhibition at 96 hours; AID 504834; actives 6.9% (n = 320,000); Potency, µM (titrated, usually from 28.7 µM), inactives show at the top dose activity change, negative = inhibition, hits mostly inhibitors; P. falciparum luciferase reporter growth, 96 h; further: on the % scale 0 is the no-effect control and ±100 the full control effect
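Delayed-death screen, second-generation endpoint: infected erythrocytes, 2% hematocrit, 0.05% parasitemia final; 96 hours at 37 C, 5% CO2; luciferase detection reagent; luminescence decrease equals reduced growth.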
HCV inhibitor: blocks hepatitis C virus | Huh7.5.1 HCVcc-Cre infection, luciferase reporter, 44 h | Potency, µM (series often up to 41.8 µM), inactives show top-dose activity change, negative = inhibition, actives largely listed as inhibitors | actives 3.4% (n = 340,000) | AID 651820; further: on the % scale 0 is the no-effect control and ±100 the full control effect
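1,000 cells/well; 4 h culture; + compound; + HCVcc-Cre (~0.5 moi); 44 h; luciferase substrate, RT 15 min; read 15 sec.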
AMA1 RON2 block: disrupts binding of P. falciparum AMA1 to RON2 | AlphaScreen AMA1-biotinylated RON2 peptide binding | Potency, µM (highest dose often 58.2 µM), for inactives: at the highest dose activity change, negative = inhibition, most hits filed as inhibitors | actives 0.2% (n = 360,000);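 further: 0% = vehicle wells and -100% = peptide control; nearly all actives have a fitted effect of over 45% in size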
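AMA1 (3D7) with his tag at 25 nM final met compounds first, then biotinylated RON2 peptide at 25 nM; detection used donor plus acceptor beads, 10 µg/mL apiece, read by AlphaScreen after 30 min at room temperature.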
NS1 function inh: inhibitors of influenza NS1 protein function | Potency, µM (top dose mostly 46.1 µM), inactives show top-dose activity, positive = more growth | actives 0.4% (n = 270,000) | AID 2326; calls by dose curve; further: actives are rising curves; nearly all actives have a fitted effect of over 50% in size
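S. cerevisiae expressing influenza A NS1, grown in glucose, washed, then diluted 1:100 into pH 6.0 -URA galactose medium with 23 nl compound. Growth recovery read as OD600; NS1-free strain serves as control.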
* hit, by the source's call; [ ] = dose if it differs, or a comment. This is a sample that favours compounds with a hit; in the whole collection about 12% have one here. Unless noted, the call rests on the fitted dose curve; in most records, active means well fitted curve in the direction sought with a large enough effect; inconclusive means small, poorly fitted or top-dose-only effect, or another doubt; inactive means no such curve, though single readings can be large; an effect the other way counts as inactive or inconclusive. Potency means the concentration at half of the fitted maximal effect.

`Cn1cnnc1SCC(=O)c1ccc(OC(F)F)cc1` gave SARS PLpro yeast -14%, Pf growth 96h -4%, HCV inhibitor 8%, AMA1 RON2 block 0% and NS1 function inh -3%.
Screening CCOc1cc(/C=N/n2cnnc2)ccc1O returned Pf growth 48h 17%, SARS PLpro yeast 1%, Pf growth 96h 15%, HCV inhibitor 4%, AMA1 RON2 block -2% and NS1 function inh 0%.
`C=CCn1c2ccccc2c(=O)c2cc(C#Cc3ccccn3)ccc21` gave Pf growth 48h inconclusive, SARS PLpro yeast -2%, Pf growth 96h 2.1µM*, HCV inhibitor 13µM* and AMA1 RON2 block 52%.
`COc1cc(OC)cc(C(=O)NCCCNC(=O)c2ccccn2)c1` gave Pf growth 48h 0%, SARS PLpro yeast -2%, Pf growth 96h 12µM*, HCV inhibitor 4%, AMA1 RON2 block 22% and NS1 function inh 10%.
For COc1cc(NC(=O)CN2C(=O)NC(C)(c3ccccc3)C2=O)c(C)cc1[N+](=O)[O-] (stereo unspecified) the results were Pf growth 48h inconclusive, SARS PLpro yeast 29%, Pf growth 96h 12µM*, HCV inhibitor -13%, AMA1 RON2 block 0% and NS1 function inh 9%.
For COCCn1nnnc1C(c1ccc(C)cc1)N1CCN(Cc2ccc3c(c2)OCO3)CC1 (stereo unspecified) the results were Pf growth 48h inconclusive, SARS PLpro yeast 3%, HCV inhibitor -26%, AMA1 RON2 block -7% and NS1 function inh -4%.
`CCOCCn1c(CN2CCN(c3cccc(Cl)c3)CC2)nc2c1c(=O)n(C)c(=O)n2C` gave SARS PLpro yeast -8%, Pf growth 96h -13%, HCV inhibitor 16µM*, AMA1 RON2 block -21% and NS1 function inh -62%.
Screening COc1ccc(Cl)cc1NC(=O)c1[nH]c(C)c(C(C)=O)c1C returned Pf growth 48h 54%, SARS PLpro yeast 1%, Pf growth 96h 30%, HCV inhibitor 1%, AMA1 RON2 block -8% and NS1 function inh 14%.
`CC(=O)Nc1ccc2nc(NC(=O)CCc3ccccc3)sc2c1` gave Pf growth 48h inconclusive, SARS PLpro yeast -4%, Pf growth 96h inconclusive, HCV inhibitor -13% and AMA1 RON2 block -2%.
Screening O=C(O)c1cccc(NC(=O)c2cccc(S(=O)(=O)N3CCc4ccccc43)c2)c1 returned Pf growth 48h -7%, SARS PLpro yeast 0%, Pf growth 96h -17%, HCV inhibitor 12%, AMA1 RON2 block -2% and NS1 function inh 12%.
Screening COc1ccc(NC(=O)CN(C)C(=O)c2cccc(S(=O)(=O)N3CCCc4ccccc43)c2)cc1 returned Pf growth 48h 13µM*, SARS PLpro yeast 1%, Pf growth 96h inconclusive, HCV inhibitor inconclusive and AMA1 RON2 block -15%.
`Cc1ccc(C(C)C)c(OCCn2ccnc2C)c1` gave Pf growth 48h inconclusive, SARS PLpro yeast 1%, Pf growth 96h 12µM*, HCV inhibitor -24%, AMA1 RON2 block -26% and NS1 function inh 4%.
Screening CC(C)(C)NCc1cc(Cl)ccc1OCc1ccccc1F returned Pf growth 48h -17%[5.75 µM], SARS PLpro yeast 1%, Pf growth 96h 8.3µM*, HCV inhibitor -24% and AMA1 RON2 block 3%.
CCO[C@@H]1OC(C(=O)NCc2ccccc2)=C[C@H](c2ccc(C(F)(F)F)cc2)[C@H]1CCCO was read as Pf growth 48h 4.7µM*, SARS PLpro yeast -3%, Pf growth 96h 8.3µM*, HCV inhibitor -11%, AMA1 RON2 block 25% and NS1 function inh 11%.
For O=C(Nc1nc(-c2ccc(Cl)s2)cs1)c1ccco1 the results were Pf growth 48h 41%, SARS PLpro yeast -3%, Pf growth 96h 60%, HCV inhibitor inconclusive and AMA1 RON2 block -9%.
For O=C(O)COc1ccccc1C(Nc1cccnc1)c1cc(Cl)c2cccnc2c1O (stereo unspecified) the results were Pf growth 48h 14%, SARS PLpro yeast inconclusive, Pf growth 96h 1%, HCV inhibitor 2% and AMA1 RON2 block -87%.
CC(C)(C)c1nnc(NC(=O)COc2ccc3c(c2)OCO3)s1 was read as Pf growth 48h 104%, SARS PLpro yeast -2%, Pf growth 96h inconclusive, HCV inhibitor 10% and AMA1 RON2 block -17%.
Cc1cccc(C(=O)NNS(=O)(=O)c2ccc(F)cc2)c1 was read as Pf growth 48h 0%, SARS PLpro yeast -3%, Pf growth 96h 4%, HCV inhibitor -1%, AMA1 RON2 block 7% and NS1 function inh 1%.
`COc1ccc(F)cc1COc1nc(C)nc2ccccc12` gave Pf growth 48h -18%, SARS PLpro yeast 5%, Pf growth 96h inconclusive, HCV inhibitor -1%, AMA1 RON2 block -18% and NS1 function inh -27%.
Screening CCCCSc1nnc(-c2ccc(OC)cc2)n1C returned Pf growth 48h -3%, SARS PLpro yeast -17%, Pf growth 96h 13µM*, HCV inhibitor -4%, AMA1 RON2 block -12% and NS1 function inh -8%.
For O=C(NCc1ccccc1)c1ccc(C(=O)N(C2CCCCC2)C2CCCCC2)cc1 the results were SARS PLpro yeast 5%, Pf growth 96h 9.3µM*, HCV inhibitor inconclusive, AMA1 RON2 block 9% and NS1 function inh 4%.
Screening CSc1ccc(S(=O)(=O)N2CCC(C(=O)Nc3ccc(C(N)=O)cc3)CC2)cc1 returned Pf growth 48h 25%, SARS PLpro yeast -14%, Pf growth 96h 4.7µM*, HCV inhibitor 13%, AMA1 RON2 block 0% and NS1 function inh -3%.
CCCCc1ccc(NC(=O)c2cnccn2)cc1 was read as Pf growth 48h 487%, SARS PLpro yeast 3%, Pf growth 96h 231%, HCV inhibitor -7% and AMA1 RON2 block -7%.
`CCOC(=O)N1CCC(N2CCN(C3CCCC3)C(CCO)C2)CC1` (stereo unspecified) gave Pf growth 48h 24%, SARS PLpro yeast 0%, Pf growth 96h inconclusive, HCV inhibitor 6%, AMA1 RON2 block -2% and NS1 function inh 5%.
COc1ncnc2c1oc1ccccc12 was read as Pf growth 48h 128%, SARS PLpro yeast -1%, Pf growth 96h 4.7µM*, HCV inhibitor 17%, AMA1 RON2 block -4% and NS1 function inh -3%.

Screens as filed in PubChem BioAssay.
